According to the supplement of paper PMC6555819:

How the values were obtained:
Test in all cases: PBM binding z-score (relative to random genomic background probes); higher = stronger binding; sequences stand for … in GC…GCGATTGACAGCGTAGAATGAAGG
[1] = tested on: FXR:RXRa (NR concentration 270 nM, RXRa partner concentration 90 nM)
Summary of the method: (§1)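 Custom Agilent 4×180K protein-binding microarrays carried double-stranded probes. Their 34-nt variable regions held direct-repeat seeds, single-nucleotide variants, half-site ablations and random human genomic background sequences. Arrays were incubated 1 h with ligand-free nuclear receptor dimers in PBS pH 7.4, 2% milk, 0.02% Triton X-100, 1 mM DTT, 0.2 mg/mL BSA and 0.4 mg/ml salmon testes DNA. Antibodies against each partner (one per run) detected binding, and scanned fluorescence was regression-normalized. Binding z-scores use random background probes as reference.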

[2] = tested on: LXRa:RXRa (NR concentration 270 nM, RXRa partner concentration 90 nM)
Summary of the method: as §1

[3] = tested on: LXRa homodimer (NR concentration 270 nM)
Summary of the method: as §1

[4] = tested on: LXRb:RXRa (NR concentration 270 nM, RXRa partner concentration 90 nM)
Summary of the method: as §1

[5] = tested on: LXRb homodimer (NR concentration 270 nM)
Summary of the method: as §1

[6] = tested on: PPARa:RXRa (NR concentration 270 nM, RXRa partner concentration 90 nM)
Summary of the method: as §1

[7] = tested on: PPARg:RXRa (NR concentration 180 nM, RXRa partner concentration 90 nM)
Summary of the method: as §1

[8] = tested on: PPARg:RXRa 270nM:90nM, anti-RXR (NR concentration 270 nM, RXRa partner concentration 90 nM)
Summary of the method: as §1

[9] = tested on: PPARg:RXRa 30nM:10nM, anti-RXR (NR concentration 30 nM, RXRa partner concentration 10 nM)
Summary of the method: as §1

[10] = tested on: PPARg:RXRa 90nM:30nM, anti-RXR (NR concentration 90 nM, RXRa partner concentration 30 nM)
Summary of the method: as §1

[11] = tested on: PPARg:RXRa DBDmut IVT, anti-RXR (DBD mutation: RXRa K156A/R161A, NR concentration 270 nM, RXRa partner concentration 90 nM)
Summary of the method: as §1

[12] = tested on: PPARg:RXRa IVT, anti-PPARg (NR concentration 270 nM, RXRa partner concentration 90 nM)
Summary of the method: as §1

[13] = tested on: PPARg DBDmut:RXRa IVT, anti-PPARg (DBD mutation: PPARg1 K132A/R137A, NR concentration 270 nM, RXRa partner concentration 90 nM)
Summary of the method: as §1

[14] = tested on: PPARg DBDmut IVT, anti-PPARg (DBD mutation: PPARg1 K132A/R137A, NR concentration 270 nM)
Summary of the method: as §1

[15] = tested on: PPARg homodimer (NR concentration 180 nM)
Summary of the method: as §1

[16] = tested on: PXR:RXRa (NR concentration 270 nM, RXRa partner concentration 90 nM)
Summary of the method: as §1

[17] = tested on: PXR homodimer (NR concentration 270 nM)
Summary of the method: as §1

[18] = tested on: RARa:RXR (NR concentration 270 nM, RXRa partner concentration 90 nM)
Summary of the method: as §1

[19] = tested on: RARa homodimer (NR concentration 270 nM)
Summary of the method: as §1

[20] = tested on: RARb:RXRa (NR concentration 270 nM, RXRa partner concentration 90 nM)
Summary of the method: as §1

Sequence	PBM binding z-score [1]	PBM binding z-score [2]	PBM binding z-score [3]	PBM binding z-score [4]	PBM binding z-score [5]	PBM binding z-score [6]	PBM binding z-score [7]	PBM binding z-score [8]	PBM binding z-score [9]	PBM binding z-score [10]	PBM binding z-score [11]	PBM binding z-score [12]	PBM binding z-score [13]	PBM binding z-score [14]	PBM binding z-score [15]	PBM binding z-score [16]	PBM binding z-score [17]	PBM binding z-score [18]	PBM binding z-score [19]	PBM binding z-score [20]
ATCTCTAGGTAAAGATATTTCAGTGAATGCAAAT	0.207	0.268	0.422	0.346	0.74	0.352	0.976	0.732	0.499	0.83	2.46	1.88	1.53	1.33	0.424	0.367	0.337	0.994	1.26	0.0831
TCGAGTAGGTTCGTCGGGGCATTCAGCCAACATA	0.282	0.37	-0.315	0.726	-0.765	0.757	-0.436	0.394	0.955	0.64	0.771	-0.0233	-1.34	-1.13	-0.174	0.391	-0.361	0.296	-0.807	0.556
CCTAGTTGGTCAGGAGGTCACACACCGGATATGA	3.73	3.67	2.08	3.3	0.83	4.11	3.41	3.95	1.75	3.27	1.79	3.68	0.499	0.258	3.9	4.41	1.41	4.76	2.91	3.82
TTACCAAGGTGAGCTGAAGTCGTTGATCCAACTC	-0.293	-0.529	-0.801	-0.542	-1.23	0.187	-0.231	0.143	-0.185	0.0287	0.859	1.48	-0.768	-0.947	-0.94	-0.181	-0.685	-0.105	-0.713	0.929
ATCTCTAGGTAGAAGTTCAGTGAATCCCGAGGAT	0.0471	0.223	0.0969	0.0752	0.257	2.6	4.33	5.62	4.14	5.52	0.0712	1.23	0.95	0.43	0.271	0.947	1	0.436	0.785	1.07
TGAATCAGGTTAAAGATCAGGGAACGTGGCGTCG	0.631	0.732	-0.19	0.221	-0.0822	3.29	4.92	5.85	5.28	6.34	2.15	3.33	0.98	0.175	0.529	0.343	-0.173	1.17	0.262	0.993
CCGGACAGGTGAGAAGGTAACTCAGCCTCGATTA	-0.332	-0.196	-0.289	-0.26	-0.839	0.454	0.347	0.118	-0.24	-0.183	1.04	0.612	-0.39	-1.64	0.569	-0.415	-0.227	-0.262	0.0296	0.711
TGTCAAAGTTCAATGGTAACGTAAGTATCCACAC	5.2	5.16	2.81	3.03	0.934	4.31	6.86	6.53	4.18	6.12	-0.339	3.53	0.89	1.61	2.42	3.89	2.86	2.38	1.11	4.58
GCGACTGGGGCATCAGCAGCTTACCATAACTTAA	-0.818	-0.694	-0.417	-0.0189	-1.2	0.137	0.465	0.329	-0.116	-0.198	4.14	2.77	-0.78	-0.628	-0.268	-0.462	-0.432	-0.454	-0.449	0.116
ACTAGCAGGCCAAGTTTGGGTCACTCGAACAAAG	0.398	0.0952	-0.533	0.67	-0.727	1.33	0.0973	0.504	-0.62	0.14	1.03	1.36	-0.745	-0.0393	0.399	0.625	-0.591	1.12	-0.754	1.68
AGAATGAGGGTACCAAAGATCAGGGAAACGCTTG	-0.148	2.43	-0.475	0.326	-0.167	1.18	1.28	1.52	0.506	1.19	1.95	1.35	0.283	0.511	-0.237	-0.107	0.0728	0.253	0.0319	0.552
AGAACGAGGGCACGCTGAGTTGATAGTAGAGTAG	0.725	0.439	-0.765	0.35	-0.699	2.1	1.94	1.62	0.448	0.971	4.08	3.89	0.542	0.293	0.125	1.26	0.49	0.759	-0.324	2.57
CTCGAAAGGTTGTGCTCAGGTGAGTATACCAAAC	0.895	0.617	-0.192	0.714	-0.313	1.04	-0.0653	0.312	-0.567	0.171	-0.27	-0.00807	-0.154	-0.108	0.203	0.645	-0.0824	1.38	0.121	1.2
ACAGACAGGTGAGTGAAGGGAACTCAGCTGGACG	0.599	0.176	-0.538	-0.538	-0.387	-0.171	0.513	-0.458	-0.652	-0.465	0.124	0.352	-0.265	-0.714	-0.397	-0.572	-0.37	-0.456	-0.307	0.438
ACAGACAGGTGAGTGAAGGTAAGTCAGCTGGACG	0.17	0.000763	-0.483	-0.528	-0.65	0.236	0.568	-0.129	-0.0839	-0.0489	0.544	0.594	-0.101	-0.745	-0.0235	-0.37	-0.45	0.0462	-0.141	0.623
CATCAAAGTTCAAGGTAACGTAACAGAAAGCAGC	6.68	5.7	3.88	3.79	2.13	4.66	3.59	4	1.71	2.82	0.753	1.84	1.29	1.96	2.92	4.19	2.76	3.44	2.21	5.31
CTCGAAAGGTCGTGCGCAGGTGAGTATACCAAAC	5.71	4.35	0.33	3.84	0.153	5.58	3.34	4.47	1.36	2.98	0.325	2.29	0.196	0.413	1.83	3.65	-0.0048	4.48	0.0809	4.19
CCTTACGAGTCACTCCAGGTTATAGCATCGGAGT	1.35	4.98	1.69	1.55	0.939	0.751	0.539	0.0713	-0.0643	-0.0945	0.574	0.424	0.623	0.364	1.41	1.2	1.12	0.999	1.56	0.664
GCGACTTGGGCAAAGCAGGTTACCATAAGGTTGG	-0.371	-0.57	-0.467	-0.537	-1.29	0.243	0.451	-0.351	-0.654	-0.41	-0.00446	-0.245	-0.728	-1.56	-0.641	-0.189	-0.923	0.287	-1.35	-0.0319
CCGACTGGGGCAATGTTACCATAACGCACAGCCA	-0.585	-0.725	-0.195	-0.162	-1.01	0.11	1.21	0.645	-0.14	0.223	3.67	2.99	-0.638	-0.759	0.142	-0.771	-0.41	-0.456	0.0364	0.351
TTACCAAGGTGACGGTCGTTGATCCCTCTGTAGA	1.07	0.963	-0.313	0.464	-0.534	1.5	0.654	1.29	0.738	0.929	2.39	3.64	0.228	-0.126	0.25	0.252	-0.877	0.759	-0.412	1.82
AGAATGAGGTTACCAAAGATCAAGGAAACGCTTG	2.13	7.01	0.25	4.24	-0.325	3.7	2.89	3.09	1.08	2.26	3.78	3.43	0.922	0.563	0.97	2.06	-0.325	2.48	-0.42	2.25
TCATATAGGCAATACAGGTGAAAGTCGGCATCTA	1.06	0.731	0.422	0.906	-0.3	1.3	0.823	1.91	3.62	2.85	2.91	1.7	0.893	0.339	0.723	0.419	0.292	0.707	0.869	0.192
ACTAGTTGGTCAGCTGCGGTCACACACAATTCGG	0.216	0.737	1.43	0.671	0.37	0.527	0.606	0.528	-0.0871	0.128	1.11	1.54	0.929	0.572	0.275	1.27	0.281	1.42	0.564	2.26
GCGACTAGGGCAAAGCAGGTTACCATAAGGTTGG	0.0913	0.121	-0.0293	-0.376	-1.03	1.17	1.63	1.77	-0.187	0.722	4.76	4.23	-0.472	-0.903	0.0824	0.293	-0.481	0.775	-1.2	1.1
AGTATGAGGTTATTAAGATCAGGGAATTGCGGTC	1.55	1.75	0.568	1.52	0.578	2.12	0.776	1.12	0.453	0.816	0.549	1.51	1.49	0.314	1.11	1.5	0.942	1.55	1.05	1.4
GCGACTGGGGCGTCAGCAGGTTACCATAACTTAA	-0.381	-0.378	-0.324	0.262	-1.19	0.425	0.0029	-0.411	-0.842	-0.965	0.993	0.504	-1.26	-0.889	-0.668	-0.181	-0.71	0.206	-1.15	0.327
GCTATTAGTTGAAAGGACAACCGAATGATTCTCG	-0.0393	-0.0503	-0.151	-0.41	-0.0299	0.0455	0.857	1.45	0.556	0.958	0.447	-0.166	0.553	0.18	0.735	-0.372	0.0666	-0.189	1.02	1.32
